Bioassay records as filed in PubChem BioAssay.
CBFb RUNX1 block = inhibitors of human CBF-beta and RUNX1 interaction | Potency, µM (series often up to 59.8 µM), for the others: at the highest dose activity, negative = inhibition, usual class: inhibitors | Q01196+Q13951 | 230,000 tested, under 10 active | AlphaScreen CBFb-His/RUNX1-biotin binding, biochemical; also: % of control where 0% means no effect
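CBF-beta (His) and RUNX1 (biotin), 30 nM each; 20 min preassociation; + compound, 15 min; + beads 50 ng each (Ni, streptavidin), 90 min; RT; AlphaScreen read.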
ALDH1A1 inh = inhibitors of human aldehyde dehydrogenase 1A1; P00352; Purified ALDH1A1, NADH fluorescence, propionaldehyde substrate; Potency, µM (top dose mostly 75.3 µM), for the others: at the top dose activity, negative = inhibition, hits mostly inhibitors; hit rate 7.3% among 220,000; active = well fitted inhibition curve with a large enough effect, not every such curve was filed as active; inconclusive = small, poorly fitted or top-dose-only effect, or another doubt; inactive = no such curve, though single readings can be large or run the other way;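 also: potency is read from the fitted curve at half-maximal effect; plate controls were no enzyme wells and a reference inhibitor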
Target sequence (P00352 whole entry, looked up): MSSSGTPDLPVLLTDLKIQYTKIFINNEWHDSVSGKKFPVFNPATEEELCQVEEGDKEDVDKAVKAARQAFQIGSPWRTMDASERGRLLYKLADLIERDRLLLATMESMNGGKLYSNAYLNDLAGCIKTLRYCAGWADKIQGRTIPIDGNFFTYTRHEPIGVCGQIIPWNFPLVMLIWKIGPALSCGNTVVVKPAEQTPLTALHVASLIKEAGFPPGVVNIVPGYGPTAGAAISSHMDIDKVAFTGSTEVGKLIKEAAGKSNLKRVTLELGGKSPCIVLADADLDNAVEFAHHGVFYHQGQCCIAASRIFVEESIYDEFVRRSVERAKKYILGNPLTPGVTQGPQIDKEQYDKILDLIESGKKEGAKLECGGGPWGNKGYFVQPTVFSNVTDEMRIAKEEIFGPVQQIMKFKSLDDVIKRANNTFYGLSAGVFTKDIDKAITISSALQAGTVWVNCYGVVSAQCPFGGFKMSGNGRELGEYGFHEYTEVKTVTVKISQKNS
HTT cytoprotect = protects HTT-Q103 PC12 cells, measured by ATP. PC12 HTT-Q103 induced, cytoprotection, ATP luminescence, 40 h. Potency, µM (highest dose often 56.4 µM), for the others: cytoprotection (ATP increase), most hits filed as activators. hit rate 0.14% among 230,000. AID 1471; also: potency is read from the fitted curve at half-maximal effect; % of control where 0% means no effect; nearly all actives have a fitted effect of over 45% in size
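PC12 cells stably carrying ecdysone-inducible Htt exon 1 (Q103)–GFP were induced with 100 nM tebufenozide (final) alongside library compounds in a dose series. Cytoprotection was scored as retained ATP by ATPlite luminescence.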
HttQ103 aggreg = mutant huntingtin aggregation inhibition; PC12 HttQ103-GFP aggregates, Acumen cytometry, 40 h; Potency, µM (highest dose often 46.1 µM), for the others: at the highest dose activity change, negative = inhibition, hits mostly inhibitors; hit rate 1.1% among 220,000; also: potency is read from the fitted curve at half-maximal effect; % is scaled to controls: 0 for no effect and ±100 for the full control effect; nearly all actives have a fitted effect of over 60% in size
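Huntingtin Q103 exon 1–GFP aggregates in induced PC12 cells (100 nM tebufenozide) were quantified by cytometry from lysates, with compounds dosed in titration.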
HPGD inh = blocks human HPGD enzyme activity. P15428. purified HPGD, NADH fluorescence kinetic, PGE2 substrate. Potency, µM, without a hit: top-dose activity change, negative = inhibition, actives largely listed as inhibitors. hit rate 4.3% among 150,000; active = well fitted inhibition curve with a large enough effect, not every such curve was filed as active; inconclusive = small, poorly fitted or top-dose-only effect, or another doubt; inactive = no such curve, though single readings can be large or run the other way; also: potency is read from the fitted curve at half-maximal effect; % is scaled to controls: 0 for no effect and ±100 for the full control effect
Target sequence (P15428 whole entry, looked up): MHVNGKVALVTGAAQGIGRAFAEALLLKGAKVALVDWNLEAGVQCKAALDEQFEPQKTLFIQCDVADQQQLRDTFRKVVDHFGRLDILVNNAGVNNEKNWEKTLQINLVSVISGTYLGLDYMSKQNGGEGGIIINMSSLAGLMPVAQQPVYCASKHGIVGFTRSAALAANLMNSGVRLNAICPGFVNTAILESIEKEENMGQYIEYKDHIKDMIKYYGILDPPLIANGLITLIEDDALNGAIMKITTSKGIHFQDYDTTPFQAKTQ
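20 nM HPGD preincubated 15 min at room temperature with compound in 50 mM Tris-HCl pH 8, 0.01% Tween 20. Started with 1 mM NAD+ and 30 uM prostaglandin E2; NADH fluorescence (360/450 nm) read 5 times over 30-s intervals, last minus first.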
PNC inhibitor = perinucleolar compartment assembly inhibition | hit rate 3.1% among 140,000 | PC3M PTB-GFP, PNC prevalence imaging, 16 h; hits give low values | activity change (PNC), negative = inhibition, % at 10 µM | AID 2417;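 active = readout at or below -70, meaning at least 70% loss of cells showing the perinucleolar compartment, a nuclear body marking cancer cells; inconclusive = readout between -30 and a set limit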;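 also: plate controls were DMSO wells for no effect and camptothecin positive control wells for full effect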
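Compounds are pinned in duplicate onto adhered PC3M cells stably expressing GFP-tagged PTB and incubated 16 h at 37 C. Cells are then fixed, nuclei stained with Hoechst, and PNC-positive cells counted.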
* marks the source's active call; other numbers are inactive results; u = inconclusive; x = no result shown; [ ] = dose if it differs, or a comment. In the library only some 11% were active in any assay of this set; here they are far more common. Unless noted, calls follow the shape of the dose curve; as a rule, active = well fitted curve in the direction sought with a large enough effect; inconclusive = small, poorly fitted or top-dose-only effect, or another doubt; inactive = no such curve, though single readings can be large; an effect the other way counts as inactive or inconclusive.

SMILES | CBFb RUNX1 block | ALDH1A1 inh | HTT cytoprotect | HttQ103 aggreg | HPGD inh | PNC inhibitor
O=C(OCn1ncc(Cl)c(Cl)c1=O)c1ccc(C(F)(F)F)cc1 | -3% | 3.5µM* | -69% | u | -8% | 6
Cc1cccc(NC(=O)Cc2coc3ccc4ccccc4c23)n1 | -6% | -4% | -5% | -2% | 16µM* | 11
COc1ccc(NC(=O)CC2C(=O)N(c3cccc(OC)c3)C(=O)N2Cc2ccco2)cc1 (configuration not stated) | -3% | 16µM* | -56% | 10% | x | x
O=C(NCC1CC1)[C@H]1C[C@@H]1[C@H](NP(=O)(c1ccccc1)c1ccccc1)c1ccccc1 | 8% | 5% | -6% | x | -7% | x
CCCC(C(=O)NC1CCCC1)N(C(=O)Cn1nnc(-c2ccc(C)o2)n1)C1CCCC1 (configuration not stated) | -9% | 25µM* | 6% | 16% | u | u
Nc1ncnc2c1nc(N1CCCCC1)n2[C@@H]1O[C@@H]2COP(=O)(O)O[C@H]2[C@H]1O | 2% | x | x | x | x | x
CCOC(=O)C1=C(N)OC2=C(C(=O)CC(C)(C)C2)C1c1ccc(C)s1 (configuration not stated) | -3% | 13µM* | -8% | -3% | x | x
CC(C)CCNC(=O)C(c1ccncc1)N(Cc1cccs1)C(=O)Cn1nnc(-c2ccc(F)cc2)n1 (configuration not stated) | 12% | u | -23%[10 µM] | u | -24% | -100*
COc1ccc(C(=O)c2ccc(OC)c(Br)c2)cc1Br | -15% | 20µM* | 16%[10 µM] | -13% | -16% | u
Cc1ccc(C2C(C(=O)c3cccs3)=C(O)C(=O)N2CCN2CCOCC2)o1 (configuration not stated) | 16% | 18µM* | -4% | 9% | -16% | u
c1ccc2c(c1)CCN(c1nc3cc4c(cc3s1)OCO4)C2 | -15% | 25µM* | -145%[0.074 µM] | -7% | 32µM* | u
CCCc1nc2ccccc2c(=O)n1/N=C/c1c(C)[nH]n(-c2ccc(C)cc2)c1=O | 1% | -7% | -6%[0.074 µM] | 18µM* | -14% | u
COc1cc(-c2cccs2)cc(=O)c2c(C)oc(C)c12 | -24% | u | -20%[10 µM] | -17% | -12% | -96*
C#CCCCO/N=C1/C[C@@H](O)[C@@H](O)[C@@H]2[C@@H]3C(=O)N(C(C)(C)C)C(=O)[C@H]3CC[C@H]12 | 4%[13.1 µM] | 6%[13.5 µM] | -5%[10 µM] | x | x | x
COc1ccccc1CN1C[C@@H]2C[C@@H](c3ccc(C)c(C)c3)N3CCC[C@@]23C1=O | -2% | 12% | -47%[10 µM] | -4%[9.22 µM] | x | x
CCN(Cc1ccccc1)c1ccc(/C=N/NS(=O)(=O)c2ccc(C)c([N+](=O)[O-])c2)cc1 | 9% | 3.2µM* | 0%[10 µM] | -20% | u | u
O=Nc1ccc(NOC(=O)c2ccccc2)cc1 | -9% | u | -6%[10 µM] | -17% | -27% | -28
Cc1cccc2c(N=Nc3ccc(S(=O)(=O)Nc4ccc(Cl)cc4)cc3[N+](=O)[O-])c(O)[nH]c12 | -12% | 5% | 9% | 13% | x | x
CCc1ccc(C(=O)NCc2cccs2)s1 | 2% | 5% | -16% | 4% | 18µM* | u
CCc1nnc(NC(=O)c2cccc(S(=O)(=O)N(C)c3ccccc3)c2)s1 | 4% | -26% | -4% | -8%[9.22 µM] | 28µM* | 21
O=C(NCCN1CCCC1)c1ccc2c(=O)n(CCc3ccccc3)c(=O)[nH]c2c1 | 4% | u | -25% | -2% | -23% | 13
COC(=O)CSc1nc2c(c(-c3ccc(C)o3)c1C#N)CCCC2 | 22% | u | -11% | 8% | u | 8
COc1ccc([C@@H](C)c2cc3c(cc2O)OCO3)cc1 | x | 3%[13.5 µM] | -14%[10 µM] | x | -9% | x
O=c1cnn([C@@H]2O[C@H](CO)[C@@H](O)[C@H]2O)c(=O)[nH]1 | 9% | -2% | x | -9% | 1% | -111*
NNc1nc(-c2ccccc2Cl)nc2sc3c(c12)CCCC3 | -9% | u | 26%[10 µM] | -17% | 13µM* | 0
SMILES | CBFb RUNX1 block | ALDH1A1 inh | HTT cytoprotect | HttQ103 aggreg | HPGD inh | PNC inhibitor
Cc1noc(C)c1-c1nccc(NCc2cccnc2)n1 | x | -1% | -2% | x | -9% | x
Cc1cc(C(=O)COc2ccccc2Cl)c(C)n1-c1ccc2c(c1)OCO2 | 1% | -6% | 8%[0.074 µM] | u | u | -106*
COCCCN=C(c1ccco1)n1c(=S)nc(-c2ccco2)n(CCCOC)c1=S | -14% | 3.5µM* | -23% | 27% | 28µM* | u
N#C/C(=C\c1ccc([N+](=O)[O-])o1)C(=O)Nc1ccc(F)cc1 | u | 11µM* | -4%[10 µM] | u | x | x
Nc1[nH]c(=S)[nH]c(=O)c1N=Nc1c(Br)cc(S(N)(=O)=O)cc1Br | x | -1%[13.5 µM] | -28%[10 µM] | x | -9% | x
Cc1cccc(N(C(=O)Cn2nnc3ccccc32)C(C(=O)NC(C)(C)C)c2ccsc2)c1 (configuration not stated) | 10% | 11% | 8%[10 µM] | 8% | -4% | -94*
Cn1c(Cl)cnc1C1CC(=O)c2cc(Cl)ccc2O1 (configuration not stated) | 12% | 18µM* | -34%[10 µM] | u | u | -112*
c1ccc(SCCOCCn2cncn2)cc1 | 7% | 28µM* | 5%[10 µM] | 5% | -1% | u
CN(C)S(=O)(=O)c1ccc(C(=O)N2CCC(c3nc4ccccc4o3)CC2)cc1 | 4% | 28µM* | -1%[10 µM] | -26% | -6% | 33
CC(CCc1ccccc1)NC(=O)/C=C/c1ccccc1 (configuration not stated) | 6% | 11µM* | -14% | 6% | -4% | 52
CC(=O)OCC1=C(C(=O)O)N2C(=O)[C@@H](NC(=O)CSc3ccncc3)[C@@H]2SC1 | -4%[21.7 µM] | 2%[20.9 µM] | -3%[40.3 µM] | -4% | -3% | x
COc1cccc(-c2cc(C(=O)NCCN3CCOCC3)no2)c1 | 3% | 4% | -18% | 22% | -4% | 18
CC(C)C[C@@H](NC(=O)OCC1c2ccccc2-c2ccccc21)C(=O)O | 7%[21.7 µM] | 13µM* | -1% | x | -4% | x
c1ccc2c(N3CCNCC3)nc(-c3ccc4c(c3)OCO4)nc2c1 | x | u | 26% | x | -29% | x
CC(=O)Oc1ccc(N2C(=O)C3C(C2=O)C2C=CC3C23CC3)cc1[N+](=O)[O-] (configuration not stated) | 0% | 7.9µM* | -34% | -15% | x | x
COc1ccc(C2(NC(C)=O)CCN(C(=O)c3ccco3)CC2)cc1 | 3% | -1% | 4% | -4% | x | -29
COc1ccc(/C=C/C(=O)NCCc2ccc(S(N)(=O)=O)cc2)cc1 | -3% | 10µM* | x | -4% | -7% | u
Cc1ccc(NC(=S)NC(C)CCc2ccccc2)cc1C (configuration not stated) | -1% | -12% | 6%[10 µM] | -27% | -4% | 17
NC(=O)c1c(N)sc2c1CCCC2 | 3% | 13µM* | -30% | -20% | 32µM* | 16
